A selection: hits, their analogues and other compounds. The true share with any hit is near 1.6%.
KCNQ2 block: rat KCNQ2 potassium channel inhibitors, primary screen, cell-based, CHO-K1, FluxOR thallium flux, B-score. AID 2156, 2009. B-score at 10 µM. 20 min; active compounds read low. 310,000 tested, 1.1% active. Potassium voltage-gated channel subfamily KQT member 2 (Rattus norvegicus), O88943;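 active means fluorescence ratio B-score at most minus 3 library SDs, with starting brightness B-score within 2 library SDs, cut at about -5.5 in these data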
Target sequence (O88943 whole entry, looked up): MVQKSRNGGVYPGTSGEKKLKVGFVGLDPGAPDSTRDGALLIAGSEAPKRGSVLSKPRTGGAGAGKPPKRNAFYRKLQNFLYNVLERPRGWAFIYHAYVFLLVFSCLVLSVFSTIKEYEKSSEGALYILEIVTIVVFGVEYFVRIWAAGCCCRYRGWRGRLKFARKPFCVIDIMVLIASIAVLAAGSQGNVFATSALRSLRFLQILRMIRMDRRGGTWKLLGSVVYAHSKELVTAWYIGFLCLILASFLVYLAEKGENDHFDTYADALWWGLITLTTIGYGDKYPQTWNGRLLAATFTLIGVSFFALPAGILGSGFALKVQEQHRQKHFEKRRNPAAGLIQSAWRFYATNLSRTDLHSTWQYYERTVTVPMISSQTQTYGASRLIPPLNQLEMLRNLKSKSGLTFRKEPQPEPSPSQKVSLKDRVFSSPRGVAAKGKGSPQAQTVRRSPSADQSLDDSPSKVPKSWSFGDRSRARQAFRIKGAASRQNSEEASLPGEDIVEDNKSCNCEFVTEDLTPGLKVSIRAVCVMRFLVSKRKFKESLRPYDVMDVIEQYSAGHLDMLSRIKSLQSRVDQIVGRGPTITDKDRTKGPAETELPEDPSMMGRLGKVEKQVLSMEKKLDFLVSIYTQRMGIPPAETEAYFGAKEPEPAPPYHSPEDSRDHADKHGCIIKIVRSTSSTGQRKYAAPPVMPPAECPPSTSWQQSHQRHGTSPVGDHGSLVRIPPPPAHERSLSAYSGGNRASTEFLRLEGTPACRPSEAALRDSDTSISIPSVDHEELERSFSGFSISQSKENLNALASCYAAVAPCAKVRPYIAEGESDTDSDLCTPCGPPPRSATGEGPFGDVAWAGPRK
KCNQ2 enhance: potentiators of rat KCNQ2 potassium channel; CHO-K1 KCNQ2, FluxOR thallium flux fluorescence; active compounds read high; B-score at 10 µM; 310,000 tested, 0.54% active; AID 2239, 2010;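 active means fluorescence ratio B-score at least 3 SD of library B-scores, with initial fluorescence B-score within 3 of them, cut at about 5.3 in these data; same plate scores as AID 2156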;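 further: B-score of peak minus minimum over baseline fluorescence ratio after K+ and Tl+ stimulus; positive B-score means potentiation of KCNQ2 with more thallium influx and brighter signal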
* marks the source's active call; other numbers are inactive results; i = inactive; · = not tested or not shown.

SMILES	KCNQ2 block	KCNQ2 enhance
CCn1cc(C2=NC(c3ccccc3)CO2)c2ccccc21 (stereo not drawn)	-5.7*	-5.7
COc1cccc(CNC(=O)Nc2cccs2)c1	i	5.7*
CC(/C=N/NC(=O)c1ccco1)=C\c1ccccc1	i	0.66
COc1ccccc1-c1cc(C(=O)N2CCCc3ccccc32)no1	-6*	-6
O=C1c2cccc3c([N+](=O)[O-])ccc(c23)C(=O)N1c1ccc(Cl)cn1	-7*	-7
Cc1ccc(C)c(NC(=O)c2cc(C)nc3ccccc23)c1	-5.9*	-5.9
Cc1ccc(NS(=O)(=O)c2ccc(-c3cnc(C4CC4)o3)cc2)c(C)c1	-5.7*	-5.7
CCn1cc(-c2ccccc2)c(C(=O)O)c1-c1ccc(OC)cc1	i	·
Cn1ccsc1=NC(=O)c1ccc(OC(F)(F)F)cc1	i	0.02
Cc1ccc(NS(=O)(=O)c2cc(Br)cnc2N)c(Cl)c1	i	0.02
NC(=O)/C(=C/c1ccco1)C(N)=S	i	0.67
CCC1(CC)C(=O)C2=C3C1[C@H](C(=O)OC)CC(C(=O)OC)C[C@H]3n1c(=O)n(C)c(=O)n1[C@H]2C (stereo partly drawn)	-7.5*	-7.5
CCOc1ccc(-n2c(=S)sc3c(=O)[nH]c(SCC(=O)C(C)(C)C)nc32)cc1	i	0.46
CCN1/C(=C/C=C/C=C/C=C/c2sc3ccccc3[n+]2CC)Sc2ccccc21	i	·
COc1ccccc1N1CCN(C2CCCN(C(=O)c3ccnc4ccc(C)cc34)C2)CC1 (stereo not drawn)	i	·
Cc1ccc(C(=O)O[C@H](C(=O)O)[C@H](OC(=O)c2ccc(C)cc2)C(=O)O)cc1	i	0.01
CCOC(=O)c1cc(C)n(S(=O)(=O)c2ccc(C)cc2)c1C	-6.6*	-6.6
COc1ccccc1NC(=O)CNC(c1ccccc1)c1ccccc1	-6.1*	-6.1
COc1cc(NC(=O)c2cccs2)cc(OC)c1	i	6.6*
Cc1ccsc1/C=N/N1CCN(Cc2ccccc2)CC1	i	0.12
Cc1[nH]c(=O)[nH]c(=O)c1N1CCOCC1	i	·
CC(C)C[C@H](NC(=O)C1CCN(S(=O)(=O)c2ccccc2)CC1)C(=O)NCc1ccncc1	i	·
CCCc1ccc(C(=O)NNc2cccc(C)c2)cc1	i	2.3
CCOc1ccc(S(=O)(=O)N2CCOCC2)cc1NC(=O)CN1C(=O)NC(C)(c2ccccc2)C1=O (stereo not drawn)	i	0.63
Cc1onc(-c2ccccc2)c1C(=O)Nc1nc(-c2cc(F)ccc2F)cs1	i	·
SMILES	KCNQ2 block	KCNQ2 enhance
Cc1ccc(OCC(=O)NC2CCCc3ccccc32)c(C)c1 (stereo not drawn)	i	·
COc1ccc(OC)c(-c2cnc(OC(C)(C)C)nc2OC(C)(C)C)c1	-5.7*	-5.7
COc1ccccc1C1CCN(Cc2ccc(Cl)c(Cl)c2)CC1	i	·
COc1ccc(NC(=O)C(c2ccccc2)N2CCN(c3ccccn3)CC2)cc1Cl (stereo not drawn)	-6.3*	-6.3
Cc1cc(C)c(NC(=O)c2ccc[n+](Cc3ccc([N+](=O)[O-])cc3)c2)c(C)c1	i	0.07
COc1ccc(OC)c(S(=O)(=O)N2CCCC(C(=O)NCCN3CCOCC3)C2)c1 (stereo not drawn)	i	0.69
Cc1ccccc1CSCCNC(=O)CSCc1ccc([N+](=O)[O-])cc1	-6.4*	-6.4
CCOC(=O)c1c(-c2cccs2)csc1NC(=O)CCCC(=O)O	i	0.46
CC1(C)Cc2cccc(OCC(=O)N3CCN(c4ccccc4Cl)CC3)c2O1	-6.2*	-6.2
O=C(O)c1ccccc1NS(=O)(=O)c1cccc(-n2sc3ccccc3c2=O)c1	i	13*
O=C(CCNS(=O)(=O)c1ccccc1)NNC(=O)C1COc2ccccc2O1 (stereo not drawn)	i	0.46
COc1ccc(CCNC(=O)CSc2nc(-c3ccco3)cc(C(F)(F)F)n2)cc1OC	i	0.16
Cc1ccc(OCCOCCn2ccnc2)c(Br)c1	i	0.02
Clc1ccc(CSc2nncn2-c2ccccn2)cc1	i	0.68
COc1ccc(/C=C(\NC(=O)c2ccc([N+](=O)[O-])cc2)C(=O)NCCCn2ccnc2)cc1	i	·
Cc1ccc(N(CC(O)Cn2c3ccccc3c3ccccc32)S(C)(=O)=O)cc1 (stereo not drawn)	i	·
CC(C)NC(=O)NC(=O)CSc1nncs1	i	·
COc1ccc(-c2nc(-c3ccccn3)ncc2S(C)(=O)=O)cc1	i	1.5
Cc1cc(C(=O)CN2C(=O)C(=O)N(Cc3ccccc3)C2=O)c(C)n1-c1ccc2c(c1)OCCO2	i	·
O=C1NN(c2ccccc2)C(=O)/C1=C\c1coc2ccc(O)cc2c1=O	-5.7*	-5.7
Cc1ccc(CSc2nc3ccsc3c(=O)n2Cc2ccccn2)cc1	-6.2*	-6.2
Cc1ccc2cc(C(c3nnnn3C3CCCC3)N3CCN(c4ccc(F)cc4)CC3)c(=O)[nH]c2c1 (stereo not drawn)	i	·
Cc1ncoc1C(=O)NC1CCCc2c1cnn2-c1ccc(C(C)(C)C)cc1 (stereo not drawn)	i	·
O=C(CN(c1cccc(Cl)c1)S(=O)(=O)c1ccc(Cl)cc1)N1CCc2ccccc2C1	-6.5*	-6.5
Nc1cc(C(F)(F)F)cc2c1SCC(=O)N2	i	0.31
SMILES	KCNQ2 block	KCNQ2 enhance
CCN(c1ccccc1)S(=O)(=O)c1ccc2ccccc2c1	i	·
COc1ccc(-n2ncc3c2CC(C)(C)CC3NC(=O)CN2CCOC2=O)cc1 (stereo not drawn)	i	·
CC(C)c1ccc(/C=C/C(=O)n2nnc3ccccc32)cc1	-6.2*	-6.2
CCN1CCN(CCNC(=O)c2ccc(CS(=O)c3ccc(Br)cc3)o2)CC1 (stereo not drawn)	i	5.6*
O=C(/C=C/c1ccc([N+](=O)[O-])cc1)NCCSc1ccccc1	i	1.3
O=C(Nc1cccc(F)c1)NC1(C(=O)NCC2CCCO2)CCCCC1 (stereo not drawn)	i	2.8
CN1CCOc2ccc(S(=O)(=O)NCCc3ccc(Cl)cc3)cc21	-6.7*	-6.7
COc1ccccc1N(CC(=O)NCCSc1ccccn1)S(=O)(=O)c1ccccc1	i	·
O=C(O)/C=C/C(=O)NNC(=O)c1cccc(Br)c1	i	0.15
O=C(CCCC(=O)Nc1ccc(Br)cc1)N/N=C/c1ccccc1	i	0.51
CCn1c(NCc2c[nH]c3ccccc23)nc2ccccc21	-6.5*	-6.5
COc1ccc(C(=O)OCCNC(=O)c2ccncc2)cc1OC	i	2.8
O=C(N/N=C/c1ccc(F)cc1)c1cccc(NC(=O)c2ccccc2Cl)c1	i	1.6
COC(=O)C1=C(C)N(CCCC(=O)O)C(=O)NC1c1ccccc1Cl (stereo not drawn)	i	0.07
COC(=O)N(NC(=O)C(O)(c1ccccc1)c1ccccc1)c1ccc(C)cc1	-5.9*	-5.9
COc1cc(OC)c(/C=N/n2c(C)nnc2C)c(OC)c1	i	0.67
CC1=NN(c2ccccc2)C(=O)/C1=C/c1ccc(-c2ccc(C)c(C(=O)O)c2)o1	i	6.8*
Cn1c(C(=O)OCC(=O)NCc2ccc(F)cc2)cc2occc21	i	·
O=[N+]([O-])c1cc(-c2ccn[nH]2)ccc1Cl	i	·
